Measurements from PubChem BioAssay AID1159580 (chemical genetic matrix, 2015).
Screen size: about 5,500 compounds; about 2,000 (36%) were called active. Another 18% or so got no clear call; they are omitted. No stated cut-off is given here; in the data, active means normalized growth mostly below about 0.91 (no sharp cut-off); inconclusive means no clear call, values can overlap the other calls; inactive means mostly above about 0.92. The list shows a part of the results.

Experiment: chemical genetic growth profiling, strain panel (AID 1159580);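 further: tested at 20 µM; growth read once vehicle control cultures reached saturation at 30 °C; 1 = growth at the plate median or of vehicle wells; lower values mean less growth of the strain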
Conditions: growth OD
[1] = S. cerevisiae deletion strains, locus YAL040C, strain CLN3, hits give low values
[2] = S. cerevisiae deletion strains, locus YCL061C, strain MRC1 (second series), hits give low values
[3] = S. cerevisiae deletion strains, locus YDR150W, strain NUM1, hits give low values
[4] = S. cerevisiae deletion strains, locus YDR363W, strain ESC2, hits give low values
[5] = S. cerevisiae deletion strains, locus YER002W, strain NOP16, hits give low values
[6] = S. cerevisiae deletion strains, locus YGR229C, strain SMI1, hits give low values
[7] = S. cerevisiae deletion strains, locus YJR075W, strain HOC1, hits give low values
[8] = S. cerevisiae deletion strains, locus YMR263W, strain SAP30, hits give low values
[9] = S. cerevisiae deletion strains, locus YMR307W, strain GAS1, hits give low values
[10] = S. cerevisiae deletion strains, locus YNL128W, strain TEP1, hits give low values
[11] = S. cerevisiae deletion strains, locus YNL153C, strain GIM3, hits give low values
[12] = S. cerevisiae deletion strains, locus YNL175C, strain NOP13, hits give low values
[13] = S. cerevisiae deletion strains, locus YNL197C, strain WHI3, hits give low values
[14] = S. cerevisiae deletion strains, locus YNL224C, strain SQS1, hits give low values
[15] = S. cerevisiae deletion strains, locus YNL322C, strain KRE1, hits give low values
[16] = S. cerevisiae deletion strains, locus YOR083W, strain WHI5 (second series), hits give low values
[17] = S. cerevisiae deletion strains, locus YPL055C, strain LGE1, hits give low values
[18] = S. cerevisiae deletion strains, locus YPL241C, strain CIN2, hits give low values
[19] = S. cerevisiae deletion strains, locus YAL013W, strain DEP1, hits give low values

Measured: normalized growth

O=C(O)CCCCCC[C@H]1C(=O)NC(=O)N1CC[C@@H](O)C1CCCCC1
inactive: [1] 0.969 | [2] 0.985 | [3] 0.996 | [4] 0.985 | [5] 0.936 | [6] 0.999 | [7] 0.996 | [8] 0.993 | [9] 1 | [10] 0.942 | [11] 0.971 | [12] 0.987 | [13] 0.962 | [14] 0.982 | [15] 0.99 | [16] 0.985

COc1ccccc1C1OC(=O)CC1C(=O)O (configuration not stated)
inactive: S. cerevisiae deletion strains, locus YBR229C, strain ROT2, hits give low values 1.02 | S. cerevisiae deletion strains, locus YCL061C, strain MRC1, hits give low values 0.989 | S. cerevisiae deletion strains, locus YDL101C, strain DUN1, hits give low values 1 | S. cerevisiae deletion strains, locus YDL134C, strain PPH21, hits give low values 1.03 | [3] 0.947 | S. cerevisiae deletion strains, locus YEL061C, strain CIN8, hits give low values 1 | S. cerevisiae deletion strains, locus YGR078C, strain PAC10, hits give low values 0.987 | S. cerevisiae deletion strains, locus YHR030C, strain SLT2, hits give low values 0.963 | S. cerevisiae deletion strains, locus YHR087W, strain rtc3, hits give low values 1.03 | S. cerevisiae deletion strains, locus YJL187C, strain SWE1, hits give low values 1.01 | S. cerevisiae deletion strains, locus YJR043C, strain POL32, hits give low values 0.98 | [7] 0.986 | S. cerevisiae deletion strains, locus YLR039C, strain RIC1, hits give low values 1.02 | S. cerevisiae deletion strains, locus YLR058C, strain SHM2 (second series), hits give low values 1.01 | S. cerevisiae deletion strains, locus YLR085C, strain ARP6, hits give low values 1.02 | S. cerevisiae deletion strains, locus YLR262C, strain YPT6, hits give low values 1.02 | S. cerevisiae deletion strains, locus YML094W, strain GIM5, hits give low values 1.02 | S. cerevisiae deletion strains, locus YMR219W, strain ESC1, hits give low values 1.01 | [8] 0.968 | [10] 1.02 | [11] 1 | S. cerevisiae deletion strains, locus YNL298W, strain CLA4 (second series), hits give low values 0.998 | [15] 0.999 | S. cerevisiae deletion strains, locus YNR030W, strain Alg12, hits give low values 1.01 | S. cerevisiae deletion strains, locus YOL006C, strain TOP1, hits give low values 1.07 | [17] 0.955 | [18] 0.989 | S. cerevisiae deletion strains, locus YPR135W, strain CTF4, hits give low values 1.02 | S. cerevisiae strains, strain wild type, hits give low values 1.02

N=C(N)c1ccc(N)cc1
inactive: [19] 1.01 | [1] 0.975 | [2] 0.998 | [4] 0.981 | [5] 0.997 | [6] 1.01 | [9] 1 | [10] 0.978 | [11] 1 | [12] 1.01 | [13] 0.994 | [14] 0.968 | [16] 0.981 | [18] 1

N=C(N)c1ccc(OCCCCCOc2ccc(C(=N)N)cc2)cc1 (tested in a mixture with another compound)
inactive: [19] 0.943 | [1] 0.944 | [2] 0.981 | [3] 0.963 | [4] 0.961 | [5] 0.95 | [8] 0.983 | [12] 0.962 | [13] 0.943 | [14] 0.946 | [16] 0.944 | [17] 0.912 | [18] 0.95
